Experiment [1] can be described thus: qHTS assay to identify small molecule antagonists of the thyroid receptor (TR) signaling pathway - cell viability counter screen (AID 743064). Further: nearly all actives have a fitted effect of over 50% in size. The essentials: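 GH3.TRE-Luc rat pituitary cells carrying a TRE-luciferase reporter were treated with compound plus 1 nM T3 (final) for 23.5 h at 37 °C. Viability was then read in the same wells by CellTiter-Fluor fluorescence after a further 30 min.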
(In general: Quantitative high-throughput screening tests each substance at several concentrations.)

The nature of experiment [2]: qHTS assay to identify small molecule antagonists of the thyroid receptor (TR) signaling pathway (AID 743065). Further: series mostly up to about 70 µM; nearly all actives have a fitted effect of over 55% in size. The procedure, abridged:
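GH3.TRE-Luc rat pituitary cells carrying two TR response elements driving luciferase were plated for 4 h, given compound plus 1 nM T3 (final), and incubated 23.5 h at 37 C. ONE-Glo luminescence measured reporter inhibition; CellTiter-Fluor fluorescence tracked cytotoxicity.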

In experiment [3] the test system is thyroid hormone receptor (rat, GH3 cells). As to the kind of experiment: qHTS assay to identify small molecule agonists of the thyroid receptor (TR) signaling pathway (AID 743066; calls by dose curve; further: potency means the concentration at half of the fitted maximal effect).
The target of experiment [4] is Estrogen receptor (Homo sapiens) (UniProt P03372). Briefly: qHTS assay to identify small molecule antagonists of the estrogen receptor alpha (ER-alpha) signaling pathway (AID 743069; active means well fitted curve in the direction sought with a large enough effect in the signal ratio in the repeat runs, not every such curve was filed as active; the % refers to the signal ratio). The essentials: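 Estradiol-stimulated ER-alpha-UAS-bla HEK293 cells, 18 hr compound exposure at 37C. LiveBLAzer B/G substrate, 2 hr RT, fluorescence read.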
Sequence of Estrogen receptor (Homo sapiens) (P03372 whole entry, looked up): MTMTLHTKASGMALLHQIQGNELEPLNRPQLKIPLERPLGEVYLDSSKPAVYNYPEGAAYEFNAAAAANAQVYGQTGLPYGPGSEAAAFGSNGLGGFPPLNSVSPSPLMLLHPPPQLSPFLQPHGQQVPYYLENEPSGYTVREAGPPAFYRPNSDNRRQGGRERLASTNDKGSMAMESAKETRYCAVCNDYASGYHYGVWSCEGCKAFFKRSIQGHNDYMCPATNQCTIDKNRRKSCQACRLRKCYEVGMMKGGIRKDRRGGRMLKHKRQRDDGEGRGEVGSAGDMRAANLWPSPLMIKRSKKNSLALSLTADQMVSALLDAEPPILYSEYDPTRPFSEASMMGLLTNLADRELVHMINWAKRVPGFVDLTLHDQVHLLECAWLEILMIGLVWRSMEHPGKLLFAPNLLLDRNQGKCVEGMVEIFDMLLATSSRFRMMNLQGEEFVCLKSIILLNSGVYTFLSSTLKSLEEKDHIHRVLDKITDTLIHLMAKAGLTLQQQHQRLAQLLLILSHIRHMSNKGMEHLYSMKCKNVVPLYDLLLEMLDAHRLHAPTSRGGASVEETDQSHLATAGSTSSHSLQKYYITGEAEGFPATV
A short description of experiment [5]: qHTS assay to identify small molecule antagonists of the estrogen receptor alpha (ER-alpha) signaling pathway - cell viability counter screen (AID 743074; calls by dose curve;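 further: HEK293 cells carrying ER-alpha-UAS-bla reporter stimulated with 17beta-estradiol; nearly all actives have a fitted effect of over 45% in size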).
The target of experiment [6] is Estrogen receptor (Homo sapiens) (UniProt P03372). Briefly: qHTS assay to identify small molecule agonists of the estrogen receptor alpha (ER-alpha) signaling pathway (AID 743075; calls by dose curve;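 further: HEK293 GripTite cells with ER-alpha and UAS-driven beta-lactamase reporter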).
For experiment [7] the target is unchanged. As to the kind of experiment: qHTS assay to identify small molecule agonists of the estrogen receptor alpha (ER-alpha) signaling pathway using the BG1 cell line (AID 743079). Further: nearly all actives have a fitted effect of over 20% in size. Further: potency means the concentration at half of the fitted maximal effect.
Experiment [8] can be described thus: qHTS assay to identify small molecule antagonists of the estrogen receptor alpha (ER-alpha) signaling pathway using the BG1 cell line (AID 743080; calls by dose curve;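 further: BG1 cells stimulated with 17beta-estradiol alongside compound; series mostly up to about 70 µM; nearly all actives have a fitted effect of over 25% in size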). The essentials: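 Readout is ONE-Glo luminescence, taken 30 min at room temperature after reagent addition, preceded by a CellTiter-Fluor viability read; BG1-Luc-4E2 cells had received compound and 17beta-estradiol for 21.5 h at 37 C.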

The nature of experiment [9]: qHTS assay to identify small molecule antagonists of the estrogen receptor alpha (ER-alpha) signaling pathway using the BG1 cell line - cell viability counter screen (AID 743081).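 Further: compound given together with 17beta-estradiol as the ER stimulus; series mostly up to about 70 µM; nearly all actives have a fitted effect of over 45% in size.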
In a further experiment the target is Aromatase (Homo sapiens) (UniProt P11511). Briefly: qHTS assay to identify aromatase inhibitors (AID 743083). Further: series mostly up to about 70 µM; nearly all actives have a fitted effect of over 55% in size.
Sequence of Aromatase (Homo sapiens) (P11511 whole entry, looked up): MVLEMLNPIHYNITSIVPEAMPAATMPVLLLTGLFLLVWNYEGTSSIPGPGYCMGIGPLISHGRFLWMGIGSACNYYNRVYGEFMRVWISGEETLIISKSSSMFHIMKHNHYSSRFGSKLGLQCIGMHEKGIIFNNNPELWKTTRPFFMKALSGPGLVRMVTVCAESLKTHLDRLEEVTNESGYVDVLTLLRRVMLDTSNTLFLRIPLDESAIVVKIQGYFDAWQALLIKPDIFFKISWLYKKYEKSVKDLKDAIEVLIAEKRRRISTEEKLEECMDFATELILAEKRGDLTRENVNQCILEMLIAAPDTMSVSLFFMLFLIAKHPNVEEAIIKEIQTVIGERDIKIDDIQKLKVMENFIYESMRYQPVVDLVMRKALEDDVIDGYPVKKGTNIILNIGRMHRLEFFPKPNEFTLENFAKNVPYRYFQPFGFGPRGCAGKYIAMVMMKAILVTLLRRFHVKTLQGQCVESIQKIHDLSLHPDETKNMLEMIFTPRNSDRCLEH

Inconclusive results are not listed. A number with no mark means an inactive call. The source made the active and inactive calls. Unless noted, the call rests on the fitted dose curve; in most records, active means well fitted curve in the direction sought with a large enough effect in the repeat runs; inconclusive means weak or mixed curves; inactive means no such curve, though single readings can be large; an effect the other way counts as inactive or inconclusive.

From PubChem BioAssay (Tox21) come the findings set out here.

Regarding `F[Si-2](F)(F)(F)(F)F`, the Potency entry in [1], in experiment [2], in [3], in experiment [4], in experiment [5] and in experiment [6] was “inactive” throughout. Besides, in experiment [7], the Potency entry is “inactive”. The outcome (in experiment [8]; in experiment [9]; with Aromatase (Homo sapiens)) was inactive.
Regarding `CCN(Cc1cccc(S(=O)(=O)O)c1)c1ccccc1`, the Potency entry in experiment [1], in experiment [2], in experiment [3], in experiment [4], in [5] and in experiment [6] was “inactive” in each case. In [7], the Potency entry was “inactive”. In addition, the compound was called inactive (in experiment [8]; in experiment [9]; with Aromatase (Homo sapiens)).
On to `CCCCCCCCCCC`, for which the Potency entry in experiment [1], in [2], in [4], in experiment [5], in experiment [6] and in [7] was “inactive” throughout. For the same compound, the Potency in [3] was 54.5 µM (active). In addition, the call (in experiment [8]; in experiment [9]; with Aromatase (Homo sapiens)) was inactive.
On to `CCCCC(CC)COC(=O)c1ccccc1` (stereo not drawn), for which the Potency result in experiment [1], in experiment [2], in [3], in experiment [4], in experiment [5] and in [6] was “inactive” each time. In [7], the Potency result was “inactive”. Besides, the outcome (in [8]; in experiment [9]; in the experiment with Aromatase (Homo sapiens)) was inactive.
For `C=CCOCC(O)CCl` (stereo not drawn), the Potency result in [1], in [2], in experiment [3], in [4], in experiment [5] and in experiment [6] was “inactive” throughout. Further, in experiment [7], the Potency entry was “inactive”. Moreover, the compound was classed as inactive (in experiment [8]; in experiment [9]; with Aromatase (Homo sapiens)).
Regarding `CCc1nccnc1C`, the Potency result in experiment [1], in experiment [2], in experiment [3], in [4], in experiment [5] and in experiment [6] was “inactive” in each case. For the same compound, the Potency result in experiment [7] was “inactive”. In addition, the outcome (in [8]; in experiment [9]; in the experiment with Aromatase (Homo sapiens)) was inactive.
In the case of `C[C@H](CCC(=O)O)[C@H]1CC[C@H]2[C@@H]3[C@H](O)C[C@@H]4C[C@H](O)CC[C@]4(C)[C@H]3C[C@H](O)[C@]12C`, the Potency result in experiment [1], in experiment [2], in experiment [3], in experiment [4], in [5] and in experiment [6] was “inactive” each time. Moreover, the Potency entry in experiment [7] was “inactive”. Further, the outcome (in experiment [8]; in [9]; with Aromatase (Homo sapiens)) was inactive.
Take `CC(C)(C)NCCO`: the Potency entry in experiment [1], in experiment [2], in [3], in experiment [4], in experiment [5] and in experiment [6] was “inactive” in each case. Further, the Potency entry in [7] was “inactive”. Moreover, the compound was classed as inactive (in experiment [8]; in experiment [9]; in the experiment with Aromatase (Homo sapiens)).
`COC(/C=C(\C)CCC=C(C)C)OC`: the Potency entry in experiment [1], in experiment [2], in experiment [3], in experiment [4], in experiment [5] and in experiment [6] was “inactive” in each case. In addition, the Potency entry in experiment [7] is “inactive”. Also, the compound was called inactive (in [8]; in experiment [9]; with Aromatase (Homo sapiens)).
Turning to `Cc1ccccc1OCC1CO1` (stereo not drawn), the Potency entry in experiment [1], in experiment [2], in experiment [3], in experiment [4], in experiment [5] and in [6] was “inactive” each time. Besides, in experiment [7], the Potency entry is “inactive”. The compound was called inactive (in [8]; in experiment [9]; with Aromatase (Homo sapiens)).
On to `Cc1cc(O)c2c(c1)C(=O)c1cccc(O)c1C2=O`, for which the Potency result in experiment [1], in experiment [2], in experiment [3], in [4], in experiment [5] and in [6] was “inactive” throughout. Moreover, the Potency entry in [7] was “inactive”. Besides, the compound was classed as inactive (in experiment [8]; in the experiment with Aromatase (Homo sapiens)).
As to `C1=C\CC/C=C\CC/1`, the Potency result in [1], in experiment [2], in experiment [3], in experiment [4], in experiment [5] and in [6] was “inactive” throughout. Also, the Potency entry in [7] is “inactive”. The outcome (in [8]; in [9]; with Aromatase (Homo sapiens)) was inactive.
On to `COCC(=O)Nc1c(I)c(C(=O)NCC(O)CO)c(I)c(C(=O)N(C)CC(O)CO)c1I` (stereo not drawn), for which the Potency result in [1], in [2], in experiment [3], in experiment [4], in experiment [5] and in [6] was “inactive” each time. The Potency result in experiment [7] is “inactive”. The result (in experiment [8]; in experiment [9]; in the experiment with Aromatase (Homo sapiens)) was inactive.
`CCCCCCCCCCCCC`: the Potency entry in [1], in experiment [2], in experiment [3], in experiment [4], in experiment [5] and in experiment [6] was “inactive” throughout. Also, in [7], the Potency result is “inactive”. Further, the result (in [8]; in experiment [9]; with Aromatase (Homo sapiens)) was inactive.
As to `NS(=O)(=O)c1ccc(Cl)c(S(N)(=O)=O)c1`, the Potency entry in experiment [1], in experiment [2], in experiment [3], in experiment [4], in experiment [5] and in [6] was “inactive” throughout. In addition, the Potency entry in experiment [7] was “inactive”. Moreover, the compound was classed as inactive (in experiment [8]; in experiment [9]; in the experiment with Aromatase (Homo sapiens)).
`CCC1COC(=O)O1` (stereo not drawn): the Potency result in experiment [1], in [2], in experiment [3], in [4], in [5] and in experiment [6] was “inactive” in each case. For the same compound, the Potency result in experiment [7] was “inactive”. Further, the call (in experiment [8]; in experiment [9]; with Aromatase (Homo sapiens)) was inactive.
As for `CC(=O)OC(C)c1ccccc1` (stereo not drawn), the Potency entry in [1], in [2], in [3], in experiment [4], in experiment [5] and in experiment [6] was “inactive” each time. Also, the Potency entry in experiment [7] is “inactive”. The result (in experiment [8]; in experiment [9]; with Aromatase (Homo sapiens)) was inactive.
Regarding `CN(C)CCOCCN(C)CCO`, the Potency entry in [1], in experiment [2], in [3], in experiment [4], in experiment [5] and in [6] was “inactive” throughout. In addition, the Potency result in experiment [7] was “inactive”. The outcome (in [8]; in experiment [9]; in the experiment with Aromatase (Homo sapiens)) was inactive.
Turning to `C=CC(C)(O)CC/C=C(\C)CC` (stereo not drawn), the Potency result in experiment [1], in experiment [2], in experiment [3], in [4], in [5] and in [6] was “inactive” each time. Moreover, the Potency result in experiment [7] is “inactive”. The outcome (in experiment [8]; in [9]; with Aromatase (Homo sapiens)) was inactive.
`CC(C)CCCC(C)CC=O` (stereo not drawn): the Potency result in [1], in experiment [2], in experiment [3], in [4], in [5] and in experiment [6] was “inactive” in each case. In addition, the Potency result in [7] is “inactive”. The call (in experiment [8]; in experiment [9]; with Aromatase (Homo sapiens)) was inactive.
Regarding `NC(=O)NC(=O)Cc1ccccc1`, the Potency result in [1], in [2], in [3], in experiment [4], in [5] and in experiment [6] was “inactive” each time. Moreover, the Potency in experiment [7] was 33.5 µM (active). Moreover, the outcome (in [8]; in experiment [9]; with Aromatase (Homo sapiens)) was inactive.
For the compound `C=C(C)C(=O)OCCCCCCOC(=O)C(=C)C`, the Potency result in experiment [1], in [2], in experiment [3] and in experiment [5] was “inactive” throughout. Moreover, the compound was called inactive in experiment [9].
For `CCOC(=O)CCCCCCCCC(=O)OCC`, the Potency entry in experiment [1], in experiment [2], in experiment [3], in experiment [4], in experiment [5] and in experiment [6] was “inactive” in each case. In addition, the compound was called inactive (in experiment [8]; in [9]; in the experiment with Aromatase (Homo sapiens)).
For the compound `C=C[C@@H](C)CCC=C(C)C`, the Potency result in experiment [1], in experiment [2], in experiment [3] and in [5] was “inactive” in each case. Further, the result (in [9]; with Aromatase (Homo sapiens)) was inactive.
For `COc1cc(C=O)ccc1OC(=O)C(C)C`, the Potency entry in experiment [1], in [2], in [3] and in [5] was “inactive” throughout. In addition, the result (in [9]; with Aromatase (Homo sapiens)) was inactive.
With `O=C(O)c1ccccc1C(=O)OCc1ccccc1`, the Potency entry in experiment [1], in experiment [2], in [3], in [4], in [6] and in experiment [7] was “inactive” each time. The compound was classed as inactive (in experiment [9]; with Aromatase (Homo sapiens)).
